Source: ChEMBL document CHEMBL4513141, “CO-ADD screening of NIH (USA) - Clinical Collection” (2021)
Measured potencies and affinities stand elsewhere.

What follows are molecules tested on Escherichia coli. Conditions: Concentration 20 uM; ASSAY_TEST Inhibition of Bacterial Growth; detection method Absorption (OD600); MEDIA CAMHB; plate type 384well; NBS; CORNING #3640; time 18 hr.
CC(=O)/N=c1/sc(S(N)(=O)=O)nn1C [METHAZOLAMIDE] was tested, and the Inhibition was 3.59%.
For COc1ccc(/C=C/C(=O)Nc2ccccc2C(=O)O)cc1OC, the Inhibition was -3.33%.
Work on COc1ccccc1OCCNCC(O)COc1cccc2[nH]c3ccccc3c12 (stereo not drawn) [CARVEDILOL] yielded an Inhibition of 6.44%.
Work on Cc1nc2n(c(=O)c1CCN1CCC(c3noc4cc(F)ccc34)CC1)CCCC2 [RISPERIDONE] yielded an Inhibition of 2.58%.
Work on CNCC[C@@H](Oc1ccccc1C)c1ccccc1.Cl [ATOMOXETINE HYDROCHLORIDE] yielded an Inhibition of 5.13%.
COc1ccc(C2CNC(=O)C2)cc1OC1CCCC1 (stereo not drawn) [ROLIPRAM] was tested, and the Inhibition was 5.39%.
In the case of CC(C)C[C@H](NC(=O)[C@@H](O)[C@H](N)Cc1ccccc1)C(=O)O [UBENIMEX], the Inhibition is reported as -1.57%.
In the case of O=S(=O)([O-])CCS.[Na+] [MESNA], the Inhibition is reported as -2.71%.
Cl.O=C1[C@H]2CCCC[C@H]2C(=O)N1CCCCN1CCN(c2nsc3ccccc23)CC1 showed an Inhibition of 0.37%.
For CCOc1cc(CC(=O)N[C@@H](CC(C)C)c2ccccc2N2CCCCC2)ccc1C(=O)O [REPAGLINIDE], the Inhibition was -4.96%.
Molecule CS(=O)(=O)O.Oc1ccc(C2CNCCc3c2cc(O)c(O)c3Cl)cc1 (stereo not drawn) [FENOLDOPAM MESYLATE] has an Inhibition of -0.49%.
C[n+]1ccccc1/C=N/O.[Cl-] [PRALIDOXIME CHLORIDE] showed an Inhibition of 4.53%.
Molecule Cc1ncc([N+](=O)[O-])n1CC(O)CCl (stereo not drawn) [ORNIDAZOLE] has an Inhibition of 5.05%.
OCCN(CCO)c1nc(N2CCCCC2)c2nc(N(CCO)CCO)nc(N3CCCCC3)c2n1 [DIPYRIDAMOLE] gave an Inhibition of 7.34%.
Work on COc1ccc(Cl)cc1C(=O)NCCc1ccc(S(=O)(=O)NC(=O)NC2CCCCC2)cc1 [GLYBURIDE] yielded an Inhibition of -12.57%.
For NC(Cc1cc(I)c(Oc2ccc(O)c(I)c2)c(I)c1)C(=O)O (stereo not drawn) [RATHYRONINE], the Inhibition was 4.17%.
COc1cc2nc(N3CCN(C(=O)C4COc5ccccc5O4)CC3)nc(N)c2cc1OC (stereo not drawn) [DOXAZOSIN] gave an Inhibition of 5.29%.
C[C@H](N[C@@H](CCc1ccccc1)C(=O)O)C(=O)N1CCC[C@H]1C(=O)O [ENALAPRILAT ANHYDROUS] gave an Inhibition of 7.09%.
Molecule Cl.O=C1CN2Cc3c(ccc(Cl)c3Cl)N=C2N1 [ANAGRELIDE HYDROCHLORIDE] has an Inhibition of 7.21%.
In the case of Nc1nc(N)c2nc(-c3ccccc3)c(N)nc2n1, the Inhibition is reported as 10.99%.
Work on O=c1c(O[C@@H]2O[C@H](CO)[C@@H](O)[C@H](O)[C@H]2O)c(-c2ccc(O)c(O)c2)oc2cc(O)cc(O)c12 [ISOQUERCETIN] yielded an Inhibition of -1.78%.
With COc1cc(C(=O)NS(=O)(=O)c2ccccc2C)ccc1Cc1cn(C)c2ccc(NC(=O)OC3CCCC3)cc12 [ZAFIRLUKAST] the Inhibition was 4.93%.
C#C[C@]1(O)CC[C@H]2[C@@H]3CCc4cc(O)ccc4[C@H]3CC[C@@]21C [ETHINYL ESTRADIOL] showed an Inhibition of 3.7%.
Cc1cccc(CCN2CCC(C(=O)c3ccc(NS(C)(=O)=O)cc3)CC2)n1.Cl.Cl showed an Inhibition of -5.54%.
Molecule COc1ccc(CC2c3cc(OC)c(OC)cc3CC[N+]2(C)CCC(=O)OCCCCCOC(=O)CC[N+]2(C)CCc3cc(OC)c(OC)cc3C2Cc2ccc(OC)c(OC)c2)cc1OC.O=S(=O)(O)c1ccccc1 (stereo not drawn) has an Inhibition of 6.82%.
CC1=C(/C=C/C(C)=C/C=C/C(C)=C/C(=O)O)C(C)(C)CCC1 [TRETINOIN] was tested, and the Inhibition was 7.4%.
CCOC(=O)C1=C(C)NC(C)=C(C(=O)OC)C1c1cccc([N+](=O)[O-])c1 (stereo not drawn) [NITRENDIPINE] gave an Inhibition of -2.58%.
In the case of Nc1ccn([C@@H]2CS[C@H](CO)O2)c(=O)n1 [LAMIVUDINE], the Inhibition is reported as 8.04%.
OCc1cc(C(O)CNCCCCCCOCCCCc2ccccc2)ccc1O (stereo not drawn) [SALMETEROL] was tested, and the Inhibition was 8.33%.
C#C[C@]1(O)CC[C@H]2[C@@H]3CCc4cc(OC)ccc4[C@H]3CC[C@@]21C [MESTRANOL] showed an Inhibition of -2.89%.
For CC(=O)NCCCCCCNC(C)=O [HEXAMETHYLENEBISACETAMIDE], the Inhibition was 3.8%.
Work on OC[C@H]1O[C@@H](Oc2cc(O)cc(/C=C/c3ccc(O)cc3)c2)[C@H](O)[C@@H](O)[C@@H]1O [PICEID] yielded an Inhibition of 8.13%.
Molecule CCCC(CCC)C(=O)O [VALPROIC ACID] has an Inhibition of -0.41%.
With NC(=O)c1cnccn1 [PYRAZINAMIDE] the Inhibition was 2%.
In the case of NS(=O)(=O)c1cc2c(cc1Cl)N=CNS2(=O)=O [CHLOROTHIAZIDE], the Inhibition is reported as -2.82%.
O=C(CCNNC(=O)c1ccncc1)NCc1ccccc1 [NIALAMIDE] was tested, and the Inhibition was 8.37%.
With C[C@]12C=CC(=O)C=C1CC[C@@H]1[C@@H]2[C@@H](O)C[C@@]2(C)[C@H]1CC[C@]2(O)C(=O)COC(=O)CCC(=O)[O-].[Na+] [PREDNISOLONE SODIUM SUCCINATE] the Inhibition was 1.73%.
With CS(=O)(=O)O.Cc1ccc(NC(=O)c2ccc(CN3CCN(C)CC3)cc2)cc1Nc1nccc(-c2cccnc2)n1 [IMATINIB MESYLATE] the Inhibition was 2.87%.
